# Experimental data from PubChem BioAssay.
# Values without a mark were called inactive. For part of these data: Entries with a potency or affinity are not part of this list. The source made the active and inactive calls. Unless noted, no rule for the calls is given here.
# Legend:
# [1] = antimalarial activity against Dd2 strain (AID 2302;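 active = growth inhibition above 50% at the single 2 µM test dose, taken to imply half-maximal potency below 2 µM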;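 also: 0% = DMSO untreated growth and 100% = chloroquine plus artemisinin killed control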); conditions: P. falciparum Dd2 in RBCs, LDH growth readout, 72 h; at 2 µM; stronger effect = higher value
# [2] = target: L-lactate dehydrogenase (Plasmodium falciparum (isolate CDC / Honduras)) (UniProt Q27743); test: PfLDH activity inhibition – cell lysate, 3D7 strain, counter-screen for P. falciparum growth inhibition project (AID 2304);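 also: 0% = vehicle and 100% = reference inhibitor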; conditions: P. falciparum 3D7 crude extract, LDH APAD/NBT absorbance; at 2 µM; stronger effect = higher value
# [3] = inhibition of 3D7 malaria parasite growth – strain 3D7 (AID 2306);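 also: 0% = DMSO wells and 100% = chloroquine plus artemisinin control wells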; conditions: P. falciparum 3D7 erythrocytic growth, LDH absorbance, 72 h; at 2 µM; stronger effect = higher value
# [4] = target: Calcium-dependent protein kinase 1 (Plasmodium falciparum (isolate 3D7)) (UniProt P62344); test: PfCDPK1 kinase inhibitors, biochemical, TCAMS library (AID 1159585; cut-off not given, nearly all actives have IC50 up to about 0.98 µM;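 also: inhibitors leave more ATP so luminescence rises with inhibition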); conditions: recombinant PfCDPK1, Kinase-Glo ATP depletion luminescence
# [5] = target: Plasmodium falciparum protein kinase 6 (PK6, PF3D7_1337100) (UniProt Q8IDW1); test: PfPK6 kinase inhibitors, biochemical, TCAMS library (AID 1159586); conditions: recombinant PfPK6, Kinase-Glo ATP depletion luminescence
# [6] = target: Protein kinase 7 (PK7), Plasmodium falciparum 3D7 (PF3D7_0213400) (UniProt Q7YTF7); test: inhibition of Plasmodium PK7 catalytic activity – biochemical, TCAMS antimalarial set, Kinase-Glo luminescence (AID 1159587); conditions: recombinant PfPK7, Kinase-Glo ATP depletion luminescence
# [7] = target: Calcium-dependent protein kinase 4 (Plasmodium falciparum (isolate 3D7)) (UniProt Q8IBS5); test: PfCDPK4 kinase inhibitors, biochemical, TCAMS library (AID 1159588; cut-off not given, nearly all actives have IC50 up to about 0.91 µM); conditions: recombinant PfCDPK4, Kinase-Glo ATP depletion luminescence
# Chain of Calcium-dependent protein kinase 4 (Plasmodium falciparum (isolate 3D7)) (Q8IBS5 whole entry, looked up): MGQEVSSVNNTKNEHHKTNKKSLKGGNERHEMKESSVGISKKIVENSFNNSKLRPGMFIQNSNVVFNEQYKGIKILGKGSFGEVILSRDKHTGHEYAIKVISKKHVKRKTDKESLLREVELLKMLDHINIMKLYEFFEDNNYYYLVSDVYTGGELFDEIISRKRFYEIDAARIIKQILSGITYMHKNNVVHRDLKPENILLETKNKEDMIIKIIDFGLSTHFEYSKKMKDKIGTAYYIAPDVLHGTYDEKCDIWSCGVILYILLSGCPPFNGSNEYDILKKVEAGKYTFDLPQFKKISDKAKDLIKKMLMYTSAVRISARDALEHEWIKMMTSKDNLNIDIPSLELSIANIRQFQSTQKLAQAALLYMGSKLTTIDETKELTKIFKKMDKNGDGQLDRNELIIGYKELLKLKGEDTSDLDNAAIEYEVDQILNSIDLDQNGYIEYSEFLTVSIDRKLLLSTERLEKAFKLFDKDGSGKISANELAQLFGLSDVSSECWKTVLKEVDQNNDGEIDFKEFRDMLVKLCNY
# Chain of Calcium-dependent protein kinase 1 (Plasmodium falciparum (isolate 3D7)) (P62344 whole entry, looked up): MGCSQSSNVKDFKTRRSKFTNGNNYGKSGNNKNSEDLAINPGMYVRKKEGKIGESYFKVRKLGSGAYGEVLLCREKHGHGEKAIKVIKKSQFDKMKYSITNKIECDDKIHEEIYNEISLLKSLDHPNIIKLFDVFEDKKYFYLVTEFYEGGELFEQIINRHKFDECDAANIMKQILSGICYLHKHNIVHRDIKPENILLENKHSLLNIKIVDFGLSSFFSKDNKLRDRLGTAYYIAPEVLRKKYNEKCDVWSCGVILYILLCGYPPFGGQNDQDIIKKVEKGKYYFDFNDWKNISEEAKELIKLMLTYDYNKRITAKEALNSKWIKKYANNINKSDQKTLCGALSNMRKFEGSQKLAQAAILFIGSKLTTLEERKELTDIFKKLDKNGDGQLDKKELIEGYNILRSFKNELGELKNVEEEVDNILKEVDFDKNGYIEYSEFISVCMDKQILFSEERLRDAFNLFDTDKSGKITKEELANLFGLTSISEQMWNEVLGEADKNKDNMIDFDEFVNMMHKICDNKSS
# Chain of Plasmodium falciparum protein kinase 6 (PK6, PF3D7_1337100) (Q8IDW1 1-305): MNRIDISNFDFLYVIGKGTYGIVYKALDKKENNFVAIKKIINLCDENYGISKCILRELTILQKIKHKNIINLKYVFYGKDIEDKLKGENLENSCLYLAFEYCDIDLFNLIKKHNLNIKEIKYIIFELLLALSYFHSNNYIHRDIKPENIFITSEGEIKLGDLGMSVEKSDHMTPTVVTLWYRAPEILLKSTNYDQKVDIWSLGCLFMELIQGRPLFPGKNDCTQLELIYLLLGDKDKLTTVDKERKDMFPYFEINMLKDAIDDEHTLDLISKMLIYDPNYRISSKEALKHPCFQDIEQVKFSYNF
# Chain of Protein kinase 7 (PK7), Plasmodium falciparum 3D7 (PF3D7_0213400) (Q7YTF7 1-343): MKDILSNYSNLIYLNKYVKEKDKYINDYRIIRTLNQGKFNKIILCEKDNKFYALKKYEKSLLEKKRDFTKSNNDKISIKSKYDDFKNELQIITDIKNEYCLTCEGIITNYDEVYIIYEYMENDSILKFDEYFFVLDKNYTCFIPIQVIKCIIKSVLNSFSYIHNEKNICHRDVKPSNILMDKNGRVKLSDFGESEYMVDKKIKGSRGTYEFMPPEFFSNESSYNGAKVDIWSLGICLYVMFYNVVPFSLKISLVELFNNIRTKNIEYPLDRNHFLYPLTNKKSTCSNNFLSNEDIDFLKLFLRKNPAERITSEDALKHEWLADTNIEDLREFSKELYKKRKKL
# Chain of L-lactate dehydrogenase (Plasmodium falciparum (isolate CDC / Honduras)) (Q27743 whole entry, looked up): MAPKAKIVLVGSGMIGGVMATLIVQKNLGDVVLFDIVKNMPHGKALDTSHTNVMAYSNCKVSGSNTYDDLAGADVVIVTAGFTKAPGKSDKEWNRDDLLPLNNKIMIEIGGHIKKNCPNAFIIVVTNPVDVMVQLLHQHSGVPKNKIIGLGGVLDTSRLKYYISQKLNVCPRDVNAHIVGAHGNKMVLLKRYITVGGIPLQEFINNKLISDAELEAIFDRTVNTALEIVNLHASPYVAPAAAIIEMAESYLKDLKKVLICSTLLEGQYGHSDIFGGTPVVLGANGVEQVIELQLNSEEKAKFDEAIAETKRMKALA
SMILES,growth inhibition [1],inhibition [2] [%],growth inhibition [3],outcome [4],outcome [5],outcome [6],outcome [7]
COc1ccc2c(c1CNCCCCCCNCc1c(OC)ccc3c1CCCC3)CCCC2,7%,6,94% (active),inactive,inactive,inactive,inactive
Cc1cc(=O)c(-c2ccc(S(=O)(=O)c3ccc(Cl)cc3)cc2)c(C)[nH]1,80% (active),4,92% (active),inactive,inactive,inactive,inactive
CCOc1cc2ncnc(Nc3ccc(OCc4c(Cl)cccc4Cl)c(OC)c3)c2cc1OCC,12%,5,89% (active),inactive,inactive,inactive,inactive
Cc1nc2nc(N)nc(N)c2c(C)c1Cc1ccc([N+](=O)[O-])cc1,11%,-1,98% (active),inactive,inactive,inactive,inactive
Nc1nc(N)c2c(ccc3c2ccn3Cc2cccc(F)c2)n1,99% (active),-6,101% (active),inactive,inactive,inactive,inactive
CCCCSc1ccc(CNCCCCCCNCc2ccc(SCCCC)c3ccccc23)c2ccccc12,48%,0,94% (active),inactive,inactive,inactive,inactive
Cn1c(=N)cc(-c2cccc(I)c2)c2c(=O)[nH]c(N)nc21,75% (active),6,89% (active),inactive,inactive,inactive,inactive
COc1cc(Cc2cnc(N)nc2N)cc(OCCCCCCC(=O)O)c1OC,2%,-4,90% (active),inactive,inactive,inactive,inactive
CCC(C)c1cnc2nc(N)nc(N)c2c1C (stereo not given),1%,-3,97% (active),inactive,inactive,inactive,inactive
CCCCC#Cc1cnc2nc(N)[nH]c(=O)c2n1,2%,0,89% (active),inactive,inactive,inactive,inactive
CCCc1cc2c3c(N)nc(N)nc3ccc2n1CC,6%,-1,96% (active),inactive,inactive,inactive,inactive
Cc1cc2c3c(N)nc(N)nc3ccc2n1C,-2%,-5,95% (active),inactive,inactive,inactive,inactive
Cc1[nH]c(C)c(-c2ccc(Cl)cc2)c(=O)c1I,96% (active),-5,93% (active),inactive,inactive,inactive,inactive
CCc1cc(COc2ccc(CNCCC(C)C)cc2I)c(OCc2ccccc2)c(COc2ccc(CNCCC(C)C)cc2I)c1,15%,0,89% (active),inactive,inactive,inactive,inactive
COc1ccc(-c2cnc(N)nc2N)cc1Cl,1%,4,84% (active),inactive,inactive,inactive,inactive
Nc1nc(N)c2cc(Cc3ccc([N+](=O)[O-])cc3)cnc2n1,-3%,-2,91% (active),inactive,inactive,inactive,inactive
CC(C)(C)c1ccc(-c2nc3c(ccc4nc(N)nc(N)c43)[nH]2)cc1,101% (active),1,100% (active),inactive,inactive,inactive,inactive
N=C(N)c1ccc2[nH]c(-c3cc4cc(C(=N)N)ccc4o3)cc2c1,87% (active),5,94% (active),inactive,inactive,inactive,inactive
CC1CCN(Cc2c(O)ccc3c(CN4CCC(C)CC4)c(O)ccc23)CC1,86% (active),-3,102% (active),inactive,inactive,inactive,inactive
CCNC(=O)CCc1cccc(Br)c1,54% (active),6,89% (active),inactive,inactive,inactive,inactive
Nc1nc(N)c(-c2ccccc2)c(=O)[nH]1,-5%,0,83% (active),inactive,inactive,inactive,inactive
Cc1nc(C)c(-c2ccc(Oc3ccc(OC(F)(F)F)cc3)cc2)c(OC(=O)c2ccccc2)c1Cl,97% (active),2,97% (active),inactive,inactive,inactive,inactive
CCCCCCCCCC(=O)NCC1CC(Br)=NO1 (stereo not given),42%,-7,87% (active),inactive,inactive,inactive,inactive

SMILES,growth inhibition [1],inhibition [2] [%],growth inhibition [3],outcome [4],outcome [5],outcome [6],outcome [7]
Cc1[nH]c(C)c(-c2ccc(Oc3cc(Cl)cc(Cl)c3)cc2)c(=O)c1Cl,96% (active),-7,96% (active),inactive,inactive,inactive,inactive
Nc1ccncc1C(=O)NCCCCN1CCN(c2nsc3ccccc23)CC1,9%,6,101% (active),inactive,inactive,inactive,inactive
Cc1[nH]c(C)c(-c2ccc(Oc3ccc(Cl)cc3)c(Cl)c2)c(=O)c1Br,96% (active),-1,97% (active),inactive,inactive,inactive,inactive
CC(=O)Oc1c(Cl)c(C)nc(C)c1-c1ccc(Oc2ccc(OC(F)(F)F)cc2)cc1,98% (active),5,97% (active),inactive,inactive,inactive,inactive
Nc1nc(N)c2c(ccc3c2ccn3Cc2ccc(Br)cc2)n1,98% (active),-13,101% (active),inactive,inactive,inactive,inactive
CCCc1cc(Cc2cnc(N)nc2N)cc2c1OC(C)(C)C2,3%,-1,89% (active),inactive,inactive,inactive,inactive
CC1CN=C(c2ccc(NC(=O)Nc3ccc(C4=NCC(C)N4)cc3)cc2)N1 (stereo not given),67% (active),0,85% (active),inactive,inactive,inactive,inactive
CCOc1cc2ncnc(Nc3ccc(OCc4ccccc4OC)c(OC)c3)c2cc1OCC,52% (active),-5,97% (active),inactive,inactive,inactive,inactive
CCN(CC)c1ccc2nc(N)nc(N)c2c1,-2%,2,93% (active),inactive,inactive,inactive,inactive
Cc1c(Cc2ccc(C(C)C)cc2)cnc2nc(N)nc(N)c12,-3%,6,97% (active),inactive,inactive,inactive,inactive
Cc1cccc(Cn2ccc3c4c(N)nc(N)nc4ccc32)c1,98% (active),1,95% (active),inactive,inactive,inactive,inactive
CC(=O)Oc1c(Br)c(C)nc(C)c1-c1ccc(Oc2ccc(OC(F)(F)F)cc2)cc1,97% (active),-4,98% (active),inactive,inactive,inactive,inactive
Oc1c(CNC2CCCCC2)cc(Cl)c2ccccc12,101% (active),0,98% (active),inactive,inactive,inactive,inactive
CC1CCNc2ccc(Cc3cnc(N)nc3N)cc21 (stereo not given),0%,5,82% (active),inactive,inactive,inactive,inactive
CCOc1cc(OCC)c2ccccc2c1CNCCCCCCNCc1c(OCC)cc(OCC)c2ccccc12,89% (active),2,101% (active),inactive,inactive,inactive,inactive
c1ccc2c(c1)cc(CNCCCN1CCN(CCCNCc3cc4ccccc4c4ccccc34)CC1)c1ccccc12,98% (active),2,101% (active),inactive,inactive,inactive,inactive
Nc1ncc(-c2ccc(F)c(Cl)c2)c(N)n1,-2%,5,83% (active),inactive,inactive,inactive,inactive
CCN(c1ccc(O)c(CN2CCCCC2)c1)c1ccc([N+](=O)[O-])cn1,64% (active),2,94% (active),inactive,inactive,inactive,inactive
CCOc1cc(Cc2cnc(N)nc2N)cc(Br)c1OC,3%,5,83% (active),inactive,inactive,inactive,inactive
COc1ccc(C2c3ccccc3-c3nc(N)nc(N)c3C2C)cc1 (stereo not given),0%,3,97% (active),inactive,inactive,inactive,inactive
CCOC(=O)c1nc2ccc(SC3CCCCC3)cn2c1Br,3%,3,86% (active),inactive,inactive,inactive,inactive
COc1ccc2c(c1CCNCCCCNCCc1c(OC)ccc3c1CCCC3)CCCC2,25%,7,101% (active),inactive,inactive,inactive,inactive
